Values joined by “and” are separate entries in the source; they are usually repeats but may differ in a detail not shown here. Equal values may be shown once. Active and inactive are the calls of the source.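 The calls were made as follows, unless noted: active = thallium flux through the channel raised or lowered by more than 3 SD from vehicle-only wells, actives on both sides; inactive = the rest.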

Three compounds from PubChem BioAssay can be followed below.

Experiment [1] in a line: stimulators of nuclear beta-catenin in C2C12, primary screen, imaging, WNT3A-conditioned medium, mouse C2C12, NPC library (AID 1117326; in the data active = nuclear beta-catenin stimulation mostly above about 4.2%, no sharp cut-off; inactive = mostly below about 10%). Particulars: stronger effect = higher value.
Experiment [2] in a line: stimulators of insulin release from INS-1E, primary screen, cell-based, 5 mM glucose, NPC library (AID 1117329;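 active = compound raises insulin release from rat beta cells at 5 mM glucose, no numeric limit stated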). As to conditions: rat INS-1E insulin secretion, at 10 µM, stronger effect = higher value.
Experiment [3] in a line: growth inhibition of GSK3B-pretreated HCT116 cells – cell-based, CellTiter-Glo, 0.2 to 20 µM (AID 1117336;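 active = compounds lowering colon cancer cell viability after pretreatment blocking the GSK3B kinase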). Particulars: HCT116 viability after GSK3B inhibitor, at 20 µM, stronger effect = higher value.
Experiment [4] is described as follows: inhibition of endothelial tube formation, primary screen, imaging, VEGF stimulated, CD31 staining, tube area, NPC library (AID 1117340;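 active = compound that reduces growth-factor-driven endothelial tube area in a mixed cell culture, no cutoff stated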). Particulars: VEGF-stimulated ADSC/ECFC co-culture, at 10 µM, stronger effect = higher value.
A short description of experiment [5]: glucagon-like peptide 1 release enhancers, primary assay, NCI-H716 cell line, NPC library (AID 1117341;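 active = compound raises GLP1 secretion from the human gut endocrine cells, with no numeric limit stated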). Particulars: NCI-H716 cells, at 10 µM, stronger effect = higher value.
A short description of experiment [6]: HCT116 colon cancer cell growth inhibition, primary screen, CellTiter-Glo luminescence, NPC library (AID 1117342;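 active = compounds that lower survival of HCT116 colon cancer cells in the luminescence readout, no numeric limit stated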). Particulars: at 20 µM (top of the series).
The nature of experiment [7]: CellTiter-Glo luminescent readout of SW480 viability loss, NPC library primary (AID 1117343;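 active = compounds that lower viability of the colon cancer cells in the luminescence readout, with no numeric limit stated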). Particulars: CellTiter-Glo luminescence; at 20 µM (top of the series).
Experiment [8] in a line: decreased DLD-1 cellular survival, CellTiter-Glo luminescent readout, NPC compound collection, primary HTS (AID 1117346;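 active = compounds that lower survival of DLD-1 colon cancer cells in the luminescence readout, no cutoff given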). As to conditions: DLD-1 viability, CellTiter-Glo luminescence; at 20 µM (top of the series). (In general: Cellular ATP, detected with luciferase, serves as a proxy for viable cell number.)
For experiment [9], the target named is 6-phosphogluconate dehydrogenase, decarboxylating (Homo sapiens) (UniProt P52209). Put plainly: 6PGD enzyme inhibitors, primary screen, biochemical, human, recombinant enzyme, NADPH absorbance (AID 1159550;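 active = at least 20% inhibition of 6-phosphogluconate dehydrogenase activity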). As to conditions: recombinant 6PGD, NADPH absorbance 341 nm; at 10 µM; stronger effect = higher value.
Experiment [10] in a line: differential killing of epithelial or mesenchymal cells, primary screen, imaging, PC-3E GFP, TEM4-18 mCherry, co-culture (AID 1345086;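 active = compounds killing one labelled cell type while sparing the other, by normalised counts and ratio limits, not self-fluorescent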;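 as to all read-outs here: cells exposed to compound for 72 h before imaging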;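 as to red/green cell ratio (normalised): normalised mesenchymal count divided by normalised epithelial count so high means epithelial killing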). As to conditions: imaging cell counts, at 1 µM; for red/green cell ratio (normalised): actives lie on both sides, counts scaled to control wells, 1 = unselective.
Experiment [11] is described as follows: survival rescue of mitochondrial mutant cells in low glucose, primary screen, MELAS cybrids, Rieske KO mouse fibroblasts, CellTiter-Glo (AID 1508586;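 active = mean z-score across replicates of 1.96 or higher in either the MELAS or the Rieske mutant cell line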;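 also: z relative to plate mean and SD of compound and empty wells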).
The target of experiment [12] is NAD(+) hydrolase SARM1 (Homo sapiens) (UniProt Q6SZW1). In words: SARM1 TIR NADase inhibitors, cell lysate, NAD-Glo luminescence (AID 1508614;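 active = compound whose remaining NAD level is above about 45 nM, limit read from the data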;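 also: higher remaining NAD means stronger inhibition of SARM1 NADase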). Particulars: SAM-TIR HEK293T lysate NADase, at 1 µM, stronger effect = higher value.
In experiment [13] the target is Mitogen-activated protein kinase 7 (Homo sapiens) (UniProt Q13164). Put plainly: ERK5 transactivation activators in reporter cells, primary screen, cell-based, HTS (AID 1508626;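 active = luciferase signal above three times the same-plate solvent-only control wells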;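 also: luciferase driven by Gal4-ERK5 fusion binding five Gal4 sites before minimal TATA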). Particulars: HeLa Gal4-ERK5 transactivation, 18 h, at 5 µM, stronger effect = higher value.
Another experiment deals with F380Y. Put plainly: modulators of BK channel variants, profiling panel, selectivity assay, cell-based, U2OS BacMam, thallium flux, beta subunits (AID 1259406).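 Also: initial slope of Thallos dye fluorescence rise after thallium is added; log ratio against the mean of 0.3% DMSO vehicle wells on the same plate.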 As to conditions: at 30 µM.
Another experiment has as its system F380Y/beta2Delta. The description is as above. As to conditions: at 30 µM.
Experiment [14] deals with Calcium-activated potassium channel subunit alpha-1 (Homo sapiens) + Leucine-rich repeat-containing protein 26 (Homo sapiens) (UniProt Q12791+Q2I0M4). Described as above. Particulars: F380Y/Slo1WT/gamma1, at 30 µM.
The next experiment concerns R275C. Described as above. As to conditions: at 30 µM.
A further experiment has as its system R275C/beta1. Described as above. Particulars: at 30 µM.
In a further experiment the test system is R275C/beta2Delta. The description is as above. As to conditions: at 30 µM.
Experiment [15] in a line: sensitizers of A549 cells to miR-34 induction, primary screen, imaging, A549 dox-inducible miR-34, nuclei and caspase counts (AID 1347080). As to conditions: A549 miR-34 inducible, Hoechst nuclei count, 48 h; measured here: total cells without miR-34 induction.
Setting [16] is: measured here: epithelial PC-3E GFP cell survival.
Where [17] appears, read: measured here: mesenchymal TEM4-18 mCherry cell survival.
[18] abbreviates: MELAS cybrid survival, CellTiter-Glo 48 h, stronger effect = higher value.
Setting [19] is: Rieske KO mouse fibroblast survival, CellTiter-Glo 72 h.

Mitogen-activated protein kinase 7 (Homo sapiens), sequence (Q13164 whole entry, looked up, the tested form may be a part): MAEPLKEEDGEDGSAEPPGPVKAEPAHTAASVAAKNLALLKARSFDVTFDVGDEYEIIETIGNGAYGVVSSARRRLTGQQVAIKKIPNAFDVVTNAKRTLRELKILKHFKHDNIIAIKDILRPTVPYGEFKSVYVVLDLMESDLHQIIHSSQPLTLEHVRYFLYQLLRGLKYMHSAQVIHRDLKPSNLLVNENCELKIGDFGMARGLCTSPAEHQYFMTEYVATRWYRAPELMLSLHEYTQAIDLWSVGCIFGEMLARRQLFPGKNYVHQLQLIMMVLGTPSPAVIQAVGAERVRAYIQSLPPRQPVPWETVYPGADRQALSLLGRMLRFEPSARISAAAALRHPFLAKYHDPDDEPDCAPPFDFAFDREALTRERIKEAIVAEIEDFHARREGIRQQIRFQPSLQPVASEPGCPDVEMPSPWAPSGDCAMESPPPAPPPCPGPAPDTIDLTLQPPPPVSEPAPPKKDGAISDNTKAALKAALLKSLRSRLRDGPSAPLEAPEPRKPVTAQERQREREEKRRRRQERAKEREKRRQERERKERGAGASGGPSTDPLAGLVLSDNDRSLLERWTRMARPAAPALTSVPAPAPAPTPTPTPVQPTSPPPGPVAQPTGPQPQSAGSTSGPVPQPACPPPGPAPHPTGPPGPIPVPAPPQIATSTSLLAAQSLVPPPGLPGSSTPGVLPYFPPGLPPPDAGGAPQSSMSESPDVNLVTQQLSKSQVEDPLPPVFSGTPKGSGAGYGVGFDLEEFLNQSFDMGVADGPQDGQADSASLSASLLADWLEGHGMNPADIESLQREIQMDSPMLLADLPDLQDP
Calcium-activated potassium channel subunit alpha-1 (Homo sapiens) + Leucine-rich repeat-containing protein 26 (Homo sapiens), sequence (Q2I0M4 whole entry, looked up, one chain of several): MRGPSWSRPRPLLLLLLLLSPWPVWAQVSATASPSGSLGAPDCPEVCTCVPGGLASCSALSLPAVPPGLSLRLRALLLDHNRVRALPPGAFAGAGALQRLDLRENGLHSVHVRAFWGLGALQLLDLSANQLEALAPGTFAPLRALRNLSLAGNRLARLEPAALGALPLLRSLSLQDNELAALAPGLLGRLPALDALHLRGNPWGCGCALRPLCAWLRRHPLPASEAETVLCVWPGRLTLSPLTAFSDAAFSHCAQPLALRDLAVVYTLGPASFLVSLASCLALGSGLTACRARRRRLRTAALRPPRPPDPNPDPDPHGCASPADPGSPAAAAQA
NAD(+) hydrolase SARM1 (Homo sapiens), sequence (Q6SZW1 whole entry, looked up, the tested form may be a part): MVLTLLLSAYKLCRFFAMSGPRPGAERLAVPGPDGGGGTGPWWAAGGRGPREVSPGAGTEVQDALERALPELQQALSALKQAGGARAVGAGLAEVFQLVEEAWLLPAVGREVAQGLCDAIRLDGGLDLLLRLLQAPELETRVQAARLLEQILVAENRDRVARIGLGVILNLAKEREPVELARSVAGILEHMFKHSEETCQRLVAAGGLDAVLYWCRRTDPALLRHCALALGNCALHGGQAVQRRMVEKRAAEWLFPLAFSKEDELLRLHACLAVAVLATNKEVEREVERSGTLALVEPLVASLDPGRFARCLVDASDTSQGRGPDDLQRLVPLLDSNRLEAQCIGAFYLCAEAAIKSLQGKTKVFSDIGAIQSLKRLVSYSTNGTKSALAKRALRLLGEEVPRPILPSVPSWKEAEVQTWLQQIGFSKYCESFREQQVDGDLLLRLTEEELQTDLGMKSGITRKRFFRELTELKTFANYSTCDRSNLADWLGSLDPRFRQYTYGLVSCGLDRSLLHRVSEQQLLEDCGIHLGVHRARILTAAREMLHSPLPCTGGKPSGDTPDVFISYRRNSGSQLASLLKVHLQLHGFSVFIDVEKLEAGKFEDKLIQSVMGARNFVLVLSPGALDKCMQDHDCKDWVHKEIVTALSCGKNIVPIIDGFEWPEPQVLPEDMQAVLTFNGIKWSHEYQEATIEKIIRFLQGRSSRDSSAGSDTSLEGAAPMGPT
6-phosphogluconate dehydrogenase, decarboxylating (Homo sapiens), sequence (P52209 whole entry, looked up): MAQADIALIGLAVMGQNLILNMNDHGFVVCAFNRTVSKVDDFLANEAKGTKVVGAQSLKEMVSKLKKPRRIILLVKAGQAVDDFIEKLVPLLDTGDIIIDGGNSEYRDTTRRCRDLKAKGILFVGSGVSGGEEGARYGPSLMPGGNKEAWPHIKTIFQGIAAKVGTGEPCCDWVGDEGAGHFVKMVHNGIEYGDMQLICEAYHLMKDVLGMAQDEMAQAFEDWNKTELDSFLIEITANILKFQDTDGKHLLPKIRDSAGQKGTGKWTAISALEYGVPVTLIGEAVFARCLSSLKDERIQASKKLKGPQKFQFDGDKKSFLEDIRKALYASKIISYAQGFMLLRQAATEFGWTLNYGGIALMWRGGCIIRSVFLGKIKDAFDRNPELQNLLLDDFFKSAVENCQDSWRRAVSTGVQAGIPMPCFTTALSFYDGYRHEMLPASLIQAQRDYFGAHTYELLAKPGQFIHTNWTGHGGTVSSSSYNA

As to `CN(CCOc1ccc(CC2SC(=O)NC2=O)cc1)c1ccccn1` (stereo not given), the nuclear beta-catenin stimulation in [1] (at 10 µM) was 4.7% (inactive); in [1] (stimulation, at 2 µM), 0.1%. The insulin secretion stimulation in experiment [2] is -0.5% (inactive). Further, the viability decrease in experiment [3] is -166% (inactive). Further, the tube area decrease in experiment [4] was -11.1% (inactive). In addition, the GLP1 secretion stimulation in experiment [5] is -2.5% (inactive). The inhibition of viability in [6] is -4.27% (inactive). The viability decrease (inhibition) in [7] was 17.9% (inactive); in experiment [8], -28.4% (inactive). Moreover, the inhibition (usually the change of the read-out against control, counted positive when it falls) in [9] is -0.784% (inactive). For the same compound, the red/green cell ratio (normalised) in [10] is 0.92 (inactive). In addition, the normalised cell number is 1.63 in experiment [10] (setting [16]) and 1.5 in experiment [10] (setting [17]). For the same compound, the z-score is -0.369 (inactive) and -0.527 (inactive) in experiment [11] (setting [18]); 0.76 and -1.4 in experiment [11] (setting [19]). The remaining NAD in [12] is 10 nM (inactive). The luciferase signal in [13] was 72 AU (inactive). The log fold change Tl+ flux with F380Y is -0.00159 (inactive) and 0.0548 (inactive); in the experiment on F380Y/beta2Delta, -0.0425 (inactive) and 0.0999 (inactive); in [14], -0.00356 (inactive) and 0.0332 (inactive); in the experiment with R275C, 0.0457 (inactive) and 0.0237 (inactive); in the experiment with R275C/beta1, 0.113 (active) and 0.178 (active); in the experiment on R275C/beta2Delta it was 0.0398 (inactive) and 0.0538 (inactive).
For `CN(C)CCC=C1c2ccccc2CCc2ccccc21`, the nuclear beta-catenin stimulation in experiment [1] (at 10 µM) is -0.4% (inactive); in experiment [1] (stimulation, at 2 µM), 1.1%. Further, the insulin secretion stimulation in experiment [2] is 41.5% (active). The viability decrease in experiment [3] is -59% (inactive). Besides, the tube area decrease in experiment [4] was 25% (inactive). The GLP1 secretion stimulation in experiment [5] was 5% (inactive). In addition, the inhibition of viability in experiment [6] is 21.5% (inactive). Further, the viability decrease (inhibition) in experiment [7] was 72.1% (active); in [8], -1.8% (inactive). Moreover, the inhibition in [9] is 6.7% (inactive). For the same compound, in experiment [10], the red/green cell ratio (normalised) is 1 (inactive). For the same compound, the normalised cell number in experiment [10] (setting [16]) and in experiment [10] (setting [17]) was 1.31 in each case. Moreover, the z-score in [11] (setting [18]) is -0.201 (inactive) and -0.81 (inactive); in experiment [11] (setting [19]), -0.129 and 0.0803. Moreover, in experiment [12], the remaining NAD is 10 nM (inactive). The luciferase signal in [13] was 36 AU (inactive). The log fold change Tl+ flux was 0.184 (active) in the experiment with F380Y; 0.179 (active) in the experiment with F380Y/beta2Delta; 0.0267 (inactive) in experiment [14]; 0.07 (inactive) in the experiment with R275C; 0.106 (inactive) in the experiment with R275C/beta1; 0.128 (active) in the experiment with R275C/beta2Delta.
With `C=C(CC)C(=O)c1ccc(OCC(=O)O)c(Cl)c1Cl`, the nuclear beta-catenin stimulation was 3% (inactive) in experiment [1] (at 10 µM) and 1.4% in experiment [1] (stimulation, at 2 µM). Moreover, the insulin secretion stimulation in experiment [2] was -2.5% (inactive). Besides, in [3], the viability decrease was 24.9% (inactive). Further, in experiment [4], the tube area decrease was 52.6% (active). The GLP1 secretion stimulation in experiment [5] is 3.1% (inactive). In experiment [6], the inhibition of viability is -25.8% (inactive). For the same compound, the viability decrease (inhibition) in [7] is 122% (active); in experiment [8] it was 14.8% (inactive). Moreover, the inhibition in experiment [9] is 9.98% (inactive). Further, the red/green cell ratio (normalised) in experiment [10] is 0.98 (inactive). The normalised cell number in experiment [10] (setting [16]) was determined as 0.92; in experiment [10] (setting [17]) it was 0.9. In addition, the cell count in experiment [15] is 10500 and 9830 and 12200. For the same compound, the z-score in experiment [11] (setting [18]) was 0.232 (inactive) and -0.08 (inactive); in experiment [11] (setting [19]), -0.298 and 0.189. Moreover, the remaining NAD in experiment [12] is 10 nM (inactive). In addition, in experiment [13], the luciferase signal is 64 AU (inactive). For the same compound, the log fold change Tl+ flux in the experiment with F380Y was -0.0103 (inactive); in the experiment with F380Y/beta2Delta, -0.0325 (inactive); in [14] it was 0.0507 (inactive); in the experiment with R275C it was -0.00646 (inactive); in the experiment with R275C/beta1 it was 0.0596 (inactive); in the experiment on R275C/beta2Delta it was 0.0176 (inactive).
